{"source": "PubChem BioAssay (Tox21)", "note": "Records with an inconclusive call do not appear. A number with no mark means an inactive call. The source made the active and inactive calls. The call rests on the fitted dose curve; in most records, active means well fitted activation curve with a large enough effect in the repeat runs; inconclusive means weak or mixed curves; inactive means flat fitted curve, though single readings scatter. On the % scale 0 is the no-effect control and ±100 the full control effect; potency means the concentration at half of the fitted maximal effect."}
{"assay": "A CellTox Green Cytotoxicity Assay to monitor cytotoxicity in HEK293 cells - 32 hour (AID 1224881); further: nearly all actives have a fitted effect of over 40% in size", "conditions": "CellTox Green fluorescence; series mostly up to 76.8 µM; cytotoxicity increase: at the top concentration", "source_text": "National Center for Advancing Translational Sciences [NCATS]\nNIH Chemical Genomics Center [NCGC]\nU.S. Environmental Protection Agency [EPA]\nNational Institutes of Environmental Health Sciences [NIEHS]\nNational Toxicology Program [NTP]\nCell-based models are critical for drug discovery. Determining the natural cytotoxic effects resulting from test compounds is an essential research activity. A CellTox Green Cytotoxicity Assay to monitor cytotoxicity in real time of continues cell culture during 40 hours of the compound treatment was used to screen Tox21 10K library compounds in Hek293 cells. CellTox Green Cytotoxicity Assay is a nonlytic, homogeneous, biofluorescent method to measure cytotoxicity in cell culture after experimental manipulation. The assay system uses a proprietary asymmetric cyanine dye that is excluded from viable cells but preferentially stains the dead cell's DNA. […] Viable cells produce no appreciable increases in fluorescence. Therefore, the fluorescence signal produced by the binding interaction with dead cell DNA is proportional to cytotoxicity.\nThe mixture of Hek293 cell suspension and reagents were dispensed at 600cells/6 ul/well in 1536-well tissue culture treated black solid bottom plates using a Multidrop dispenser. After the assay plates were incubated at a 37 C/5% CO2 incubator for 5 hours, 23 nL of compounds dissolved in DMSO, positive and negative controls was transferred to the assay plate by a pintool work station. The plates were incubated at 37 C for 40 hours. The fluorescence intensity were measured at 0h, 8h, 16h, 24h, 32h and 40h time points using ViewLux plate reader during compound treatment."}
{"smiles": "ON(Cc1ccccc1)Cc1ccccc1", "cytotoxicity increase": "6.57%"}
{"smiles": "O=C(O)c1ccccc1NCCc1ccccc1", "cytotoxicity increase": "-7.84% [at 35.3 µM]"}
{"smiles": "Cc1ccc(/C=N/n2c(-c3ccccc3)csc2=S)cc1", "cytotoxicity increase": "0.489% [at 35.3 µM]"}
{"smiles": "CC1CN(c2cc3c(cc2F)c(=O)c(C(=O)O)cn3-c2ccc(F)cc2F)CCN1", "note": "(stereo not given)", "cytotoxicity increase": "-2.92% [at 6.97 µM]"}
{"smiles": "O=C(NCCCN1CCOCC1)c1ccc(Cl)cc1", "cytotoxicity increase": "-3.04% [at 35.3 µM]"}
{"smiles": "c1cnc2c(n1)CCCC2", "Potency": "43.6 µM (active)"}
{"smiles": "C[C@@H]1C[C@H]2[C@@H]3CCC4=CC(=O)C=C[C@]4(C)[C@@]3(F)[C@@H](O)C[C@]2(C)[C@H]1C(=O)CO", "cytotoxicity increase": "18.2% [at 35.3 µM]"}
{"smiles": "CC(C)(C)C(=O)O", "cytotoxicity increase": "11.5%"}
{"smiles": "C[Si]1(C)O[Si](C)(C)O[Si](C)(C)O1", "cytotoxicity increase": "-3.19%"}
{"smiles": "O=c1[nH]c2ccc(S(=O)CCN3CCC(Cc4ccc(F)cc4)CC3)cc2o1", "note": "(stereo not given)", "cytotoxicity increase": "-10.7%"}
{"smiles": "NC(=O)N(O)[C@@H]1COc2cc(OCc3ccccc3)ccc21", "cytotoxicity increase": "-7.84%"}
{"smiles": "CC(C)(C)C(=O)C(Oc1ccc(Cl)cc1)n1ccnc1", "note": "(stereo not given)", "cytotoxicity increase": "-8.05% [at 35.3 µM]"}
{"smiles": "O=Cc1c(Cl)cccc1Cl", "cytotoxicity increase": "-8.1%"}
{"smiles": "O=C(CCCCCCCCC#CI)Oc1ccccc1", "cytotoxicity increase": "-6.38% [at 35.3 µM]"}
{"smiles": "O=C(C(=O)c1ccccc1)c1ccccc1", "cytotoxicity increase": "2.55%"}
{"smiles": "CCC(Cc1ccccc1)(C(=O)c1ccc(N2CCOCC2)cc1)N(C)C", "note": "(stereo not given)", "cytotoxicity increase": "20.2%"}
{"smiles": "CC(C)CCCCCOC(=O)CCCCC(=O)OCCCCCC(C)C", "cytotoxicity increase": "-2.86%"}
{"smiles": "CCN(Cc1cccc(S(=O)(=O)O)c1)c1ccc(C(=C2C=CC(=[N+](CC)Cc3cccc(S(=O)(=O)[O-])c3)C=C2)c2ccccc2)cc1", "cytotoxicity increase": "-8.11% [at 35.3 µM]"}
{"smiles": "CC(=O)Oc1ccc(C(=C2CCCCC2)c2ccc(OC(C)=O)cc2)cc1", "cytotoxicity increase": "0.739% [at 35.3 µM]"}
{"smiles": "CN(C)C(=O)Nc1ccc(Oc2ccc(Cl)cc2)cc1", "cytotoxicity increase": "1.31%"}
{"smiles": "Cc1ccc(S)cc1", "cytotoxicity increase": "-6.24%"}
{"smiles": "CC(COc1ccc(C(C)(C)C)cc1)OS(=O)OCCCl", "note": "(stereo not given)", "cytotoxicity increase": "19.8%"}
{"smiles": "CO[C@H]1C=CO[C@@]2(C)Oc3c(C)c(O)c4c(O)c(c5c(c4c3C2=O)=NC2(CCN(CC(C)C)CC2)N=5)NC(=O)/C(C)=C\\C=C/[C@H](C)[C@H](O)[C@@H](C)[C@@H](O)[C@@H](C)[C@H](OC(C)=O)[C@@H]1C", "cytotoxicity increase": "-4.16%"}
{"smiles": "Nc1ccc(C(=O)OCCCOC(=O)c2ccc(N)cc2)cc1", "cytotoxicity increase": "1.39%"}
{"smiles": "C=CCCCCCCCCCCCCCCCC", "cytotoxicity increase": "-2.25% [at 6.97 µM]"}
{"smiles": "Nc1c(I)cc(I)c(C(=O)N(CCC(=O)O)c2ccccc2)c1I", "cytotoxicity increase": "-19.7% [at 35.3 µM]"}
{"smiles": "CC(C)(C)CC(C)(C)c1ccc(OCCO)cc1", "Potency": "54.6 µM (active)"}
{"smiles": "CCCCN(CCCC)CCCOC(=O)c1ccc(N)cc1", "cytotoxicity increase": "1.42% [at 35.3 µM]"}
{"smiles": "COCC(O)CO", "note": "(stereo not given)", "cytotoxicity increase": "-17.2%"}
{"smiles": "COCCOC", "cytotoxicity increase": "1.47%"}
{"smiles": "COc1cc2c(N3CCN(C(=O)Nc4ccc(OC(C)C)cc4)CC3)ncnc2cc1OCCCN1CCCCC1", "cytotoxicity increase": "26.8% [at 35.3 µM]"}
{"smiles": "NC(=O)Cn1c(=O)cc(CCN2CCN(c3nccc4sccc34)CC2)c2ccc(F)cc21", "cytotoxicity increase": "0.132%"}
{"smiles": "CC(=O)[C@H]1CC[C@H]2[C@@H]3C=CC4=CC(=O)CC[C@@]4(C)[C@@H]3CC[C@]12C", "cytotoxicity increase": "15.6% [at 35.3 µM]"}
{"smiles": "CC[C@H](NC(=O)c1cc(F)ccc1NS(=O)(=O)c1cccc2cccnc12)c1ccccc1", "cytotoxicity increase": "0.167%"}
{"smiles": "CC(C)c1nnc2ccc(-c3ocnc3-c3cc(F)ccc3F)cn12", "cytotoxicity increase": "-15.1%"}
{"smiles": "CN(C(=O)C(Cl)Cl)c1ccc(OC(=O)c2ccco2)cc1", "cytotoxicity increase": "9.76% [at 35.3 µM]"}
{"smiles": "Cc1nc2ccccn2c(=O)c1CCN1CCC(C(=O)c2ccc(F)cc2)CC1", "cytotoxicity increase": "1.34% [at 35.3 µM]"}
{"smiles": "CNC(=O)N(c1ccccc1)c1ccccc1", "cytotoxicity increase": "4.49%"}
{"smiles": "CC(CCO)CCc1ccccc1", "note": "(stereo not given)", "cytotoxicity increase": "0.196%"}
{"smiles": "CCN(CC)CCNC(=O)c1ccc(NC(C)=O)cc1", "cytotoxicity increase": "3.35% [at 35.3 µM]"}
